Sampled rows, rich in hits. Any-hit rate of the full collection: about 7.1%.
M1 antagonist: M1 muscarinic receptor (rat) antagonism; 3.4% of 64,000 active; P08482; B-score at 10 µM; AID 628; CHO-M1 cells, Fluo-4 calcium, ACh EC80 antagonist mode; hits give low values;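 active = calcium fluorescence response, raw or row-and-column corrected B-score, differing from the plate sample mean either way at a set confidence level, mostly lower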
Target sequence (P08482 whole entry, looked up): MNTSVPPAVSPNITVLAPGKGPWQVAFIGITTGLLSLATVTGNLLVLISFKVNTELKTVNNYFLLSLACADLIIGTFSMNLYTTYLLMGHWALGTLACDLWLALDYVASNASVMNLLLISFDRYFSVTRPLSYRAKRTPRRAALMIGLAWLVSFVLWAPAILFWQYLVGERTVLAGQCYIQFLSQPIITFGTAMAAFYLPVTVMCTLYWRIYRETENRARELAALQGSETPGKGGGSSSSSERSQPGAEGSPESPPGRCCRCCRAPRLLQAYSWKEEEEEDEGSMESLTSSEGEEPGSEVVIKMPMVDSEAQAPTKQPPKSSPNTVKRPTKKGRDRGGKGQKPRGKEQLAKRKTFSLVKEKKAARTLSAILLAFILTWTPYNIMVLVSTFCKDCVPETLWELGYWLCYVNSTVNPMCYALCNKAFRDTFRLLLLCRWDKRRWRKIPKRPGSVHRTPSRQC
PTK2B oligo ant: Pyk2 (human) oligomerization antagonism; Q14289; z-score (the deposit names both 25 µM and 10 µM); AID 1347419; 0.83% of 99,000 active; Q293 cells, Pyk2 FERM NanoBiT luminescence; hits give low values;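 active = Z-score of -3 or lower, scaled per plate to the spread of control and sample wells; inactive = z-score above -3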;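 note: negative z-score means lost luminescence so less FERM oligomerization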
M1 ag: activates the M1 muscarinic receptor; CHO-M1 cells, Fluo-4 calcium fluorescence, agonist mode; hits give high values; B-score at 10 µM; 3% of 64,000 active;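 active = fluorescence rise, raw or as B-score row- and column-corrected plate score, outside the 99.7% band of its plate's samples, either direction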
Cav32 inh: inhibitors of human Cav3.2 T-type calcium channel; AID 449739; B-score at 10 µM; Cav3.2-expressing cells, Fluo-4 calcium fluorescence FDSS; hits give low values; 4% of 100,000 active; O95180;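 active = single-dose well whose peak fluorescence ratio is a statistical outlier from its plate by either plate-standardised score or position-corrected B-score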
* marks the source's active call; other numbers are inactive results; . = no result given.

SMILES	M1 antagonist	PTK2B oligo ant	M1 ag	Cav32 inh
CN1CCN(Cc2ccc(OCc3ccccc3)cc2)CC1	-1.1	0.93	-1.2	0.98
CCCCNc1c2c3c(cccc3n(C)c1=O)C(=O)c1ccccc1-2	.	-2.7	.	-5.2*
CCOC(=O)c1oc2ccccc2c1CN1CCN(c2ccccc2)CC1	0.87	-0.56	0.11	-4.8*
O=C(Nc1nc(-c2ccc3c(c2)OCO3)cs1)C1COc2ccccc2O1 (centres undefined)	-0.32	.	-0.81	-5.3*
COc1cc(OC)nc(Oc2ccccc2C(=O)Oc2cccc(C)c2)n1	.	-2.7	.	-1.8
COC(=O)c1ccc(OC)c(CSc2nnc(COc3ccc(Cl)cc3)o2)c1	.	-0.15	.	-5.8*
CCOC(=O)c1sc2nc3n(c(=O)c2c1C)CCC(C)CC3 (centres undefined)	0.029	-1.1	1.2	0.057
CCn1c2ccccc2c2nnc(SCC(=O)Nc3c(C)n(C)n(-c4ccccc4)c3=O)nc21	.	-0.19	.	2.3
CN(C)c1ccnc(-n2cccc2/C=N/OCc2ccc(F)cc2Cl)c1C#N	.	-0.84	.	-5.4*
C=CCOc1ccc(C2C(C(=O)c3cccs3)=C(O)C(=O)N2c2nnc(C)s2)cc1 (centres undefined)	.	-0.55	.	-0.2
Cc1cc(Oc2ccccc2)nc(SCC(=O)Nc2ccc(Cl)cc2Cl)n1	.	-0.88	.	-5.8*
C=CCn1c(SCC(=O)Nc2sccc2C(N)=O)nc2ccc(Cl)cc2c1=O	.	-3.2*	.	0.5
COc1ccccc1Nc1nc(NCCCCO)nc(N2CCCC2)n1	.	.	.	-0.37
Cn1nnnc1SCCOc1ccc(C#N)cc1	0.68	0.15	0.063	-0.21
CC(=O)c1ccc(N2CCN(C(=O)C3(S(=O)(=O)c4ccc(Cl)cc4)CC3)CC2)cc1	0.026	-0.17	-1.3	0.51
O=C(CN(C(=O)CSc1nc2ccccc2o1)c1ccccc1)NC1CCCCC1	.	-1.2	.	-3*
Cc1nn(C(=O)Cn2ccc([N+](=O)[O-])n2)c(C)c1Br	.	0.07	.	2.2
NC(=O)C1=C[C@H](C2CCCCC2)C[C@H](OCc2ccc(CO)cc2)O1	.	.	.	0.65
CC(C)OC(=O)c1nn2c(C(F)(F)F)cc(-c3ccc(Br)o3)nc2c1Br	-0.0099	1.3	9.7*	0.24
Cn1c(=O)c(NCCc2ccccc2)c2c3c(cccc31)C(=O)c1ccccc1-2	.	1.2	.	-11*
Cc1sc2nc(SCC(=O)c3cc(C)n(CC4CCCO4)c3C)n(C(C)C)c(=O)c2c1C (centres undefined)	-1.4	0.29	0.3	-4.1*
O=C(CN1C(=O)c2ccccc2C1=O)OCN1C(=O)c2ccccc2C1=O	0.61	.	-0.15	.
Cc1ccc(S(=O)(=O)N(CC(=O)N2CCN(c3ccccc3F)CC2)C2CCCCC2)cc1	.	-1.6	.	-4.7*
COc1ccc(/C=C/C(=O)NC(=S)NNC(=O)Cc2cccs2)cc1OC	.	0.2	.	-0.95
Cn1cccc1Cc1nnc(SCC(=O)N2CCc3ccccc32)n1CCc1ccccc1	-0.26	.	2.2	-8.7*
SMILES	M1 antagonist	PTK2B oligo ant	M1 ag	Cav32 inh
COc1ccc(N2CCN(c3oc(COc4ccccc4Cl)nc3C#N)CC2)cc1	-0.72	0.88	-0.21	-2.3
COc1cccc(-c2cc(C(=O)Nc3cc(OC)c(OC)c(OC)c3)no2)c1	-1.2	-1.1	2.4*	-2.5
C=CCNC(=O)c1ccc2nc(-c3ccccc3)c(-c3ccccc3)nc2c1	.	-1.1	.	-0.93
O=C(NCc1ccccc1C(F)(F)F)C1CC(c2ccc(C(F)(F)F)cc2)=NO1 (centres undefined)	.	.	.	-2.3
COc1ccccc1N1CCN(CC(=O)Nc2cc(C)nn2-c2nc(C)cc(C)n2)CC1	-0.028	.	3.4*	.
Cc1nnc(N(Cc2ccco2)C(=O)c2cccc(C#N)c2)s1	-0.028	0.67	-0.024	0.89
Cc1nc2ccc(NC(=O)c3ccc(F)c(S(=O)(=O)N4CCOCC4)c3)cc2s1	.	0.11	.	.
O=C(/C=C/c1ccc(Cl)cc1)N1CCN(c2ccc(Cl)cc2[N+](=O)[O-])CC1	.	0.09	.	-7.5*
COc1ccc(-n2c(Cc3cccn3C)nnc2SCC(=O)Nc2ccc(C)cc2C)cc1	0.77	.	0.011	-6.3*
O=C1Nc2ccccc2C1(c1ccccc1)c1ccccc1	.	-1.1	.	-9.5*
CC(=O)Nc1ccc(S(=O)(=O)NCCSCc2c(Cl)cccc2Cl)cc1	.	-0.19	.	-5.1*
Cn1cccc1Cc1nnc(SCC(=O)Nc2ccc3c(c2)OCCO3)n1-c1ccc(F)cc1	-0.38	.	-0.64	-7.7*
COc1ccc2c(c1)C(C)(CCN)C(=O)N2C (centres undefined)	.	.	.	0.72
CC1CC(NC(=O)Cc2ccc(Br)cc2)CC(C)(C)C1 (centres undefined)	.	0.05	.	-7.4*
O=C(COc1ccccc1)N1CCN(c2nnc(-c3ccccc3)c3ccccc23)CC1	-0.45	-1.6	0.0045	-2.4
COc1cc(/C=C2/CCC/C(=C\c3cc(O)c(OC)c(Cl)c3)C2=O)cc(Cl)c1O	.	-4.2*	.	2.1
C=CCNc1cccc(Br)c1	.	.	.	1
CSc1cc(-c2ccc(Cl)cc2)c(C(=O)N2CCCC2)s1	.	-1	.	-4.4*
N#CC1=C(N)Oc2ccc3ccc(O)cc3c2C1c1cccnc1 (centres undefined)	.	-3.2*	.	1.2
Cc1ccc(Cl)cc1NC(=O)N[C@@H](C)C(=O)O	.	-0.34	.	-0.75
O=C(Nc1ccccc1N1CCOCC1)c1ccc2ccccc2n1	0.21	-3.6*	-0.75	0.54
CCCSc1nc(C)c(CC(=O)O)c(=O)[nH]1	0.14	0.35	-0.053	1.1
COc1ccc(-c2nnc(SC(C)C(=O)Nc3c(C)n(C)n(-c4ccccc4)c3=O)o2)cc1 (centres undefined)	.	7	.	-0.093
Cc1ccc(Cl)cc1N1CCN(C(=O)C2(S(=O)(=O)c3ccc(Cl)cc3)CC2)CC1	.	0.85	.	-6.1*
Cc1ccc2c(CC(=O)NCC3COc4ccccc4O3)coc2c1 (centres undefined)	0.58	1.1	0.19	-6.6*
SMILES	M1 antagonist	PTK2B oligo ant	M1 ag	Cav32 inh
Cc1cc(C)cc(C(=O)NN2CCOCC2)c1	.	0.33	.	.
COCCNc1nc(-c2cc(C(=O)Nc3ccccc3)on2)cc(C(C)C)n1	.	.	.	-2.3
Cc1cc(C(=O)CSc2nnc(C3COc4ccccc4O3)n2C)c(C)n1-c1ccc(F)cc1 (centres undefined)	0.17	0.19	0.53	-7.9*
O=C(C1CCCN(Cc2ccccc2)C1)N1CCc2ccccc2C1 (centres undefined)	.	-0.65	.	.
CCn1cc(C(=O)NCCCN2CCC(C)CC2)c(=O)c2cc(S(=O)(=O)N3CCCC3)ccc21	0.47	-0.05	-0.14	0.67
O=C(c1ccco1)N1CCN(C(=O)c2cc(-c3ccccn3)nc3ccc(Cl)cc23)CC1	-0.85	0.39	5.3*	0.66
CCCCOCCCNC(=O)/C=C/c1ccccc1Cl	.	1.9	.	-3.8

High-throughput results as filed in PubChem.
